Assay results reported in the supplement of paper PMC6555819.

Columns and labels:
Experiment in all cases: PBM binding z-score (relative to random genomic background probes); higher = stronger binding; sequences stand for … in GC…GCGATTGACAGCGTAGAATGAAGG
[1] = system: FXR:RXRa (NR concentration 270 nM, RXRa partner concentration 90 nM)
Summary of the method: (§1)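 For binding z-scores, the reference was random background probes on custom Agilent 4×180K protein-binding microarrays. These arrays were incubated 1 h with ligand-free nuclear receptor dimers in PBS pH 7.4, 2% milk, 0.02% Triton X-100, 1 mM DTT, 0.2 mg/mL BSA and 0.4 mg/ml salmon testes DNA. Fluorescence was scanned after antibody detection of each partner (one per run) and regression-normalized.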

[2] = system: LXRa:RXRa (NR concentration 270 nM, RXRa partner concentration 90 nM)
Summary of the method: as §1

[3] = system: LXRa homodimer (NR concentration 270 nM)
Summary of the method: as §1

[4] = system: LXRb:RXRa (NR concentration 270 nM, RXRa partner concentration 90 nM)
Summary of the method: as §1

[5] = system: LXRb homodimer (NR concentration 270 nM)
Summary of the method: as §1

[6] = system: PPARa:RXRa (NR concentration 270 nM, RXRa partner concentration 90 nM)
Summary of the method: as §1

[7] = system: PPARg:RXRa (NR concentration 180 nM, RXRa partner concentration 90 nM)
Summary of the method: as §1

[8] = system: PPARg:RXRa 270nM:90nM, anti-RXR (NR concentration 270 nM, RXRa partner concentration 90 nM)
Summary of the method: as §1

[9] = system: PPARg:RXRa 30nM:10nM, anti-RXR (NR concentration 30 nM, RXRa partner concentration 10 nM)
Summary of the method: as §1

[10] = system: PPARg:RXRa 90nM:30nM, anti-RXR (NR concentration 90 nM, RXRa partner concentration 30 nM)
Summary of the method: as §1

[11] = system: PPARg:RXRa DBDmut IVT, anti-RXR (DBD mutation: RXRa K156A/R161A, NR concentration 270 nM, RXRa partner concentration 90 nM)
Summary of the method: as §1

[12] = system: PPARg:RXRa IVT, anti-PPARg (NR concentration 270 nM, RXRa partner concentration 90 nM)
Summary of the method: as §1

[13] = system: PPARg DBDmut:RXRa IVT, anti-PPARg (DBD mutation: PPARg1 K132A/R137A, NR concentration 270 nM, RXRa partner concentration 90 nM)
Summary of the method: as §1

[14] = system: PPARg DBDmut IVT, anti-PPARg (DBD mutation: PPARg1 K132A/R137A, NR concentration 270 nM)
Summary of the method: as §1

[15] = system: PPARg homodimer (NR concentration 180 nM)
Summary of the method: as §1

[16] = system: PXR:RXRa (NR concentration 270 nM, RXRa partner concentration 90 nM)
Summary of the method: as §1

[17] = system: PXR homodimer (NR concentration 270 nM)
Summary of the method: as §1

[18] = system: RARa:RXR (NR concentration 270 nM, RXRa partner concentration 90 nM)
Summary of the method: as §1

[19] = system: RARa homodimer (NR concentration 270 nM)
Summary of the method: as §1

[20] = system: RARb:RXRa (NR concentration 270 nM, RXRa partner concentration 90 nM)
Summary of the method: as §1

Sequence	PBM binding z-score [1]	PBM binding z-score [2]	PBM binding z-score [3]	PBM binding z-score [4]	PBM binding z-score [5]	PBM binding z-score [6]	PBM binding z-score [7]	PBM binding z-score [8]	PBM binding z-score [9]	PBM binding z-score [10]	PBM binding z-score [11]	PBM binding z-score [12]	PBM binding z-score [13]	PBM binding z-score [14]	PBM binding z-score [15]	PBM binding z-score [16]	PBM binding z-score [17]	PBM binding z-score [18]	PBM binding z-score [19]	PBM binding z-score [20]
CTCGAAAGGTCGGTTGAGGTGAGTAGACGGATAA	2.24	1.85	0.0366	1.44	-0.503	2.76	0.386	1.51	0.222	0.586	-0.178	0.996	-0.252	-0.747	0.919	3.03	0.241	2.71	-0.0972	3.11
GCTGACAGGTGAAACGCAGGTAACTCAGGGTGGC	-0.217	0.213	-0.763	-0.392	-0.869	0.868	0.373	-0.307	-0.779	-0.533	1.22	0.804	-0.781	-1.24	-0.522	-0.223	-0.797	0.499	-1.1	0.773
CGTCCAAGGTCATAGGAGGTCAGTTAAGACAGAT	7.74	7.74	5.66	6.32	1.11	5.68	5.84	5.96	2.29	4.5	3.03	4.5	0.532	0.526	3.95	6.47	4.13	5.73	1.43	5.36
GCTTACGCGTCAAAGGTTATAGCATGAATAGAAT	1.21	1.97	-0.0765	2.18	-0.553	3.38	3.1	3.84	2.28	4.07	-0.0505	0.407	-0.0262	0.00309	1.46	2.22	-0.288	3.3	-0.0243	1.22
ATCTCTAGGTAACCAAGTTCAGTGAATGCCGAAC	0.707	1.04	0.708	0.638	0.763	1.33	0.617	0.913	0.376	0.682	3.64	3.09	0.611	1.02	1	1.86	1.98	0.882	0.575	1.36
TCTAGCAGGCCAAAGGGTCACTCAAGAGGTACGG	2.46	2.67	0.121	2.6	-0.592	3.89	3.36	4.84	3.5	4.89	1.61	2.45	-0.396	-0.432	2.19	2.95	-0.0548	3.89	0.234	3.74
TCTTGTAGCTCAAGCAGGTTAAGAAAGCCTGAGT	-0.423	-0.287	-0.662	0.0107	-0.909	0.461	-0.708	0.77	2.04	1.39	0.652	-0.0591	-0.768	-0.282	-1.23	-0.102	-0.596	-0.128	-0.944	-0.012
GCTAATAGTTGAAAGGGCAACCGAATGATTCTCG	0.971	1.16	-0.065	1.09	-0.087	2.85	3.03	4.2	2.1	3.9	0.302	1.27	-0.057	-0.27	0.836	0.859	-0.00303	1.61	0.745	2.21
ATATGTAGGTTAAGGGGCATTCAGGTTGGTTCGC	1.42	2	1.15	2.75	1.48	5.25	9.21	8.26	8.39	9.63	7.2	7.11	2.3	1.88	2.29	2.12	1.83	1.92	1.47	1.78
TCTTGTGGATCAAAGGTTAAGAAAGCCGAAGCCT	1.78	1.88	0.101	2.08	0.0498	4.58	7.94	7.64	7.24	8.31	1.84	3.48	0.81	-0.181	1.3	1.98	-0.205	2.8	0.693	1.82
CAAACTAGGTCAAAGATCAAAGTCGAGCCAACCA	4.71	3.87	0.503	3.15	0.553	6.47	11.6	9.58	9.42	10.6	8.07	8.58	1.49	0.885	1.76	2.81	0.46	4.42	0.53	3.99
CGAACTAGGTCATTGACAGGACAGTTAATAGTAA	4.35	3.12	0.774	2.36	0.0885	4.66	7.39	6.51	3.39	5.59	8.43	8.43	3.82	2.93	2	1.68	0.386	2.32	0.822	3.6
TAGCCTAGGTCATGCGGGCCAGGATAGTGTCGGC	3.94	2.96	0.218	1.4	-0.35	3.42	2.26	2.41	0.605	1.56	1.52	3	-0.00181	-0.781	0.191	1.29	-0.269	1.89	-0.855	3.74
TAGCCTAGGTCATGGGCGAGTATACCACGCGAAC	4.42	3.43	0.0703	2.28	-0.329	4.15	3.46	3.42	0.67	2.09	1.54	3.26	0.096	-0.639	0.74	1.53	-0.407	2.3	-0.782	3.91
CGAACTAGGTCAGAACTGGACAGTGAAGGATGAT	0.671	0.375	-0.326	0.262	-0.439	3.26	5.1	4.49	1.77	3.68	6.94	7.08	2.69	3.66	1.37	0.313	-0.282	0.591	-0.224	2.71
GGTTACGGGTCAAAGGTTATAGCATGAATAGAAT	7.96	5.86	0.937	5.95	0.466	7.09	11.1	9.43	8.67	10.2	3.06	6.69	1.77	1.31	2.81	6.3	0.489	8.27	1.03	4.72
AATACAGGGTCATGGTAGGCCAGAGTACGCACAG	7.24	6.51	2.02	4.67	1.09	6.07	6.85	6.13	2.87	4.97	2.45	4.41	2.48	1.13	3.31	4.8	0.859	5.21	1.28	4.25
TCTTGTAGATCTAAGGTTAAGAAAGCCGAAGCCT	0.97	0.808	0.287	1.16	-0.127	1.98	1.85	3.71	3.41	4.08	1.71	0.863	0.224	-0.213	0.385	0.921	-0.35	1.55	-0.0766	0.9
TGTCAAAGTTCAAAGGTAACATAAGTATCCACAC	7.47	6.45	4.6	5.05	2.12	6.03	8.82	7.65	5.46	7.34	0.298	4.93	1.53	2.04	3.31	5.72	4.18	6.28	1.65	5.24
ATATGTAGGTTATCGGGTCATTCCGTTTGCGCAT	3.08	3.17	1.85	3.11	0.638	4.81	6.78	5.92	3.37	5.6	7.56	7.62	4.25	2.25	2.58	3.12	1.27	3.83	0.962	2.65
CCTGCTAGGTCATGGTCAGCTATTCTACAGTATG	3.41	2.49	0.199	1.79	-0.409	3.28	2.34	2.63	0.534	1.64	4.23	3.4	-0.449	-0.223	2.13	1.28	-0.498	2.3	-0.317	3.95
AGAATGAGGCTATTAAGATCAGGGAATTGCGGTC	-0.289	-0.438	-0.31	-0.728	-0.68	-0.226	0.441	-0.417	-0.0887	-0.313	0.775	0.484	0.528	-0.351	-0.817	-0.436	-0.252	-0.197	-0.295	0.119
ACTCGGAGGACTAAGGTCAGAGCTACGCCAGTGA	1.93	1.78	0.464	1.49	-0.00791	2.52	1.93	2.96	0.578	2.41	-0.123	0.778	-0.0206	-0.832	1.27	1.8	0.241	2.92	-0.326	2.88
GTACCCAGGTGAATAGGTCGTTGATGAGTAGGCG	0.381	0.343	-0.131	0.285	-0.0749	1.59	1.34	1.25	0.309	0.972	1.26	2.42	-0.166	-0.407	0.786	0.279	0.138	1.08	0.238	0.908
AATACAGGGTCATCGCAGGCCAGAGTACGCACAG	7.15	6.19	2.29	4.62	1.25	5.93	6.6	6.2	2.73	4.39	2.75	4.33	1.54	0.985	1.94	5.07	0.737	4.69	1.07	4.45
CCTCGGAGGACAACAGCAGGTCAGAGCTGCCAGA	0.202	0.89	0.459	0.176	-0.75	0.561	0.1	-0.313	-0.784	-0.736	0.0913	-0.0313	-0.897	-1.32	0.749	0.458	-0.253	0.722	0.0209	2.04
TCGTATAGGTAAATGCTAGGTGAAAGTCCGATCT	0.843	0.876	0.236	0.653	0.0986	0.931	0.156	1.84	3.04	2.54	2.09	1.21	0.00787	0.782	0.833	0.373	-0.198	0.889	0.867	0.432
GCTTTCGGGTCAAAGGTTATAGCATGAATAGAAT	7.21	5.74	0.496	5.58	0.746	6.76	11.3	9.26	8.67	10	3.82	5.81	1.23	1.1	1.81	5.89	0.475	8.07	1.08	4.59
